Records with an inconclusive call do not appear. Active and inactive are the calls of the source. Unless noted, calls come from the whole dose curve; as a rule, active = well fitted curve in the direction sought with a large enough effect; inconclusive = small, poorly fitted or top-dose-only effect, or another doubt; inactive = no such curve, though single readings can be large; an effect the other way counts as inactive or inconclusive.

A short description of assay [1]: qHTS of pediatric cancer cell lines to identify multiple opportunities for drug repurposing: Primary screen for TC32 cells (AID 1347089). Note: nearly all actives have a fitted effect of over 60% in size. Note: potency is the fitted concentration of half-maximal effect. In short, it runs like this:
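TC32 cells, 500-1,000/well in growth medium, compound-treated 48 h at 37 °C; viability from CellTiter-Glo luminescence. Primary screen: MIPE 11-point (0.78 nM–46 µM final), NPC 8-point (0.59 nM–46 µM final); confirmatory at 11-point dilutions.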
(Quantitative high-throughput screening tests each substance at several concentrations.)

Assay [2] in a line: qHTS of pediatric cancer cell lines to identify multiple opportunities for drug repurposing: Primary screen for DAOY cells (AID 1347090). Note: nearly all actives have a fitted effect of over 55% in size. Note: potency is the fitted concentration of half-maximal effect. In short, it runs like this:
(§1)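 Viability measured as metabolically active cells via CellTiter-Glo luminescence following 48 hours of compound exposure, 11-point dilutions in confirmatory testing. 500-1,000 cells/well plated 5 hours before dosing; controls were DMSO and 2.3 µM bortezomib.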

Assay [3] is described as follows: qHTS of pediatric cancer cell lines to identify multiple opportunities for drug repurposing: Primary screen for SJ-GBM2 cells (AID 1347091). Note: potency is the fitted concentration of half-maximal effect. In short, it runs like this:
as §1

Assay [4] can be described thus: qHTS of pediatric cancer cell lines to identify multiple opportunities for drug repurposing: Primary screen for A673 cells (AID 1347092). Note: nearly all actives have a fitted effect of over 45% in size. Note: potency is the fitted concentration of half-maximal effect. In short, it runs like this: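 A673 cells (500-1,000 cells/well) were treated 48 hours at 37 degrees C with compounds at 11-point (0.78 nM to 46 µM) or 8-point (0.59 nM to 46 µM) dilutions. Viability read by CellTiter-Glo luminescence; concentration-response curves fitted.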

The nature of assay [5]: qHTS of pediatric cancer cell lines to identify multiple opportunities for drug repurposing: Primary screen for SK-N-MC cells (AID 1347093). Note: potency is the fitted concentration of half-maximal effect. In short, it runs like this:
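Metabolically active cells were quantified by ATP-dependent luminescence (CellTiter-Glo, 15 min at room temperature) following 48 h treatment. Cells had been plated at 500-1,000 per well and settled for 5 h beforehand.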

A short description of assay [6]: qHTS of pediatric cancer cell lines to identify multiple opportunities for drug repurposing: Primary screen for BT-37 cells (AID 1347094). Note: potency is the fitted concentration of half-maximal effect. In a few lines: (§2)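 Luminescence from CellTiter-Glo served as readout of metabolically active cells after 48 h compound exposure. Titrations: MIPE 11-point, from 0.78 nM; NPC 8-point, from 0.59 nM (final). Concentration-response curves came straight from the primary screen.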

Assay [7] can be described thus: qHTS of pediatric cancer cell lines to identify multiple opportunities for drug repurposing: Primary screen for NB-EBc1 cells (AID 1347095). Note: potency is the fitted concentration of half-maximal effect. In short, it runs like this: as §2
A short description of assay [8]: qHTS of pediatric cancer cell lines to identify multiple opportunities for drug repurposing: Primary screen for U-2 OS cells (AID 1347096). Note: nearly all actives have a fitted effect of over 50% in size. Note: potency is the fitted concentration of half-maximal effect. In a few lines:
(§3)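 Viability after 48 h compound treatment at 37C, 500-1,000 cells/well, read as ATP luminescence with CellTiter-Glo. Primary screens used 11-point (MIPE, 0.78 nM-46 µM) or 8-point (NPC, 0.59 nM-46 µM) final concentrations; follow-up screens used 11-point dilutions.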

The nature of assay [9]: qHTS of pediatric cancer cell lines to identify multiple opportunities for drug repurposing: Primary screen for Saos-2 cells (AID 1347097). Note: nearly all actives have a fitted effect of over 40% in size. Note: potency is the fitted concentration of half-maximal effect. In a few lines: as §2
Assay [10] in a line: qHTS of pediatric cancer cell lines to identify multiple opportunities for drug repurposing: Primary screen for SK-N-SH cells (AID 1347098). Note: nearly all actives have a fitted effect of over 65% in size. Note: potency is the fitted concentration of half-maximal effect. In a few lines: (§4)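 Cells (500-1,000/well) rested 5 h, then received compounds for 48 h; metabolically active cells were measured by CellTiter-Glo luminescence. Final concentrations spanned up to 46 µM (MIPE, 11-point) or 0.59 nM-46 µM (NPC, 8-point) in primary screens, 11-point in follow-ups.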

Assay [11] is described as follows: qHTS of pediatric cancer cell lines to identify multiple opportunities for drug repurposing: Primary screen for LAN-5 cells (AID 1347100). Note: potency is the fitted concentration of half-maximal effect. In a few lines:
as §3

The nature of assay [12]: qHTS of pediatric cancer cell lines to identify multiple opportunities for drug repurposing: Primary screen for BT-12 cells (AID 1347101). Note: nearly all actives have a fitted effect of over 25% in size. Note: potency is the fitted concentration of half-maximal effect. In short, it runs like this:
as §4

Assay [13] can be described thus: qHTS of pediatric cancer cell lines to identify multiple opportunities for drug repurposing: Primary screen for Rh18 cells (AID 1347102). Note: nearly all actives have a fitted effect of over 65% in size. Note: potency is the fitted concentration of half-maximal effect. In a few lines:
as §3

Assay [14] deals with Parathyroid hormone/parathyroid hormone-related peptide receptor (Homo sapiens) (UniProt Q03431). The experiment in a line: qHTS for PTHR1 Agonists: Optimization Screen against the NCGC LOPAC library (AID 1347079).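 Note: GloSensor cAMP luminescence in HEK-293 GP2 cells expressing human PTHR1 with IBMX.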 In short, it runs like this:
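Compounds were tested across a qHTS titration. PTHR1-expressing GP2 cells report cAMP rises via GloSensor luminescence after 1 hr compound exposure at 37C with IBMX present.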

The target in assay [15] is Tyrosine-protein phosphatase non-receptor type substrate 1 (Homo sapiens) + Leukocyte surface antigen CD47 (Homo sapiens) (UniProt P78324+Q08722). As to the kind of experiment: CD47-SIRPalpha protein protein interaction - LANCE assay qHTS validation (AID 1347057; active = well fitted curve in the direction sought with a large enough effect in the signal ratio, with a control signal flat, not every such curve was filed as active; the % refers to the signal ratio; note: series mostly up to about 38 µM). In short, it runs like this:
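First, His-tagged CD47 and Eu-labelled anti-His antibody met the compound for 30 min; next, site-specifically biotinylated SIRPalpha was added for 30 min; finally streptavidin-APC was added before reading the TR-FRET ratio.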
In general terms: In TR-FRET formats the signal depends on donor and acceptor labels being close together.

Parathyroid hormone/parathyroid hormone-related peptide receptor (Homo sapiens), sequence (Q03431 whole entry, looked up): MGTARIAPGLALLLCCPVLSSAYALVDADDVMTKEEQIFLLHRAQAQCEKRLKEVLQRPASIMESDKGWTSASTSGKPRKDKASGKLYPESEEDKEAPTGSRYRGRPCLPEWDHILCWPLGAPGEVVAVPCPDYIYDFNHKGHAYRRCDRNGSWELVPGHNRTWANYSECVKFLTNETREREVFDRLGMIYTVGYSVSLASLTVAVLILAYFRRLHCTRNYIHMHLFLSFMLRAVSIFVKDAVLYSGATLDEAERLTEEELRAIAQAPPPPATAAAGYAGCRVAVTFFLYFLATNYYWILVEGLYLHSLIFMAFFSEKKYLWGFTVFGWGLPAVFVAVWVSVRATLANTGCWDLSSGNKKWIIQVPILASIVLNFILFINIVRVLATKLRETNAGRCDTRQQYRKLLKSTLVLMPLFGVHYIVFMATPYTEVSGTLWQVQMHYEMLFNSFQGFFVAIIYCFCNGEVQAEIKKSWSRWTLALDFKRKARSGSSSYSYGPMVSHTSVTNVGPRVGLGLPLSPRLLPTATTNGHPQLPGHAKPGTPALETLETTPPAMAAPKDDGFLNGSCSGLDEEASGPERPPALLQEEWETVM
Tyrosine-protein phosphatase non-receptor type substrate 1 (Homo sapiens) + Leukocyte surface antigen CD47 (Homo sapiens), sequence (P78324 whole entry, looked up): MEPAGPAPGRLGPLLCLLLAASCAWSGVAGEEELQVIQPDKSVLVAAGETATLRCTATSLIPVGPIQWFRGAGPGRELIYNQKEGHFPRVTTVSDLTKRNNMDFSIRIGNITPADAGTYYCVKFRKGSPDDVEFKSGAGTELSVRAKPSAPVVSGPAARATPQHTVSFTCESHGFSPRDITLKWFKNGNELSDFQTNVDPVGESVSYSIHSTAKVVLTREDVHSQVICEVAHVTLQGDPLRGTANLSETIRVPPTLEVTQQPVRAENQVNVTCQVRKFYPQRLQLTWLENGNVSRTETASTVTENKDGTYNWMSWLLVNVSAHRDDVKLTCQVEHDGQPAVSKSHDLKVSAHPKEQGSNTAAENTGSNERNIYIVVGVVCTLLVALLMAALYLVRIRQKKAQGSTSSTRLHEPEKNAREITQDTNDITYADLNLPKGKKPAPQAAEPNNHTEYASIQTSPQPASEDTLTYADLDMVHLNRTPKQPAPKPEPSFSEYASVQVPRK
Tyrosine-protein phosphatase non-receptor type substrate 1 (Homo sapiens) + Leukocyte surface antigen CD47 (Homo sapiens), sequence (Q08722 whole entry, looked up): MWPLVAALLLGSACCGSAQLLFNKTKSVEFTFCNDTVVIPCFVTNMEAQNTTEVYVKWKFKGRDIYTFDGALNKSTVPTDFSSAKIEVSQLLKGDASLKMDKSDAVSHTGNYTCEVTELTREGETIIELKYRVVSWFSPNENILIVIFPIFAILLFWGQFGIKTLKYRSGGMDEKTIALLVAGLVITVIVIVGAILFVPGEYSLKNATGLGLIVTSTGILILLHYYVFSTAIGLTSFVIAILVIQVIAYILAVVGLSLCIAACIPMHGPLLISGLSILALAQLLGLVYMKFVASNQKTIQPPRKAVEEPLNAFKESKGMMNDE

As for `O=C(O)Cc1ccc(-c2ccccc2)cc1`, the Potency result in assay [1], in assay [2], in [3], in assay [4], in assay [5] and in assay [6] was “inactive” each time. For the same compound, the Potency result in assay [7], in assay [8], in assay [9], in [10], in [11] and in assay [12] was “inactive” throughout. Besides, the Potency result in assay [13] is “inactive”.

On to `COC(=O)c1nc(Cl)c(Cl)nc1N`, for which the Potency in assay [1] was 3.33 µM (active); in assay [2], 1.33 µM (active); in assay [3] it was 5.31 µM (active); in [4] it was 2.11 µM (active); in assay [5] it was 0.668 µM (active); in [6], 13.8 µM (active). Moreover, the Potency was 1.33 µM (active) in assay [7]; 13.3 µM (active) in [8]; 2.37 µM (active) in assay [9]; 3.44 µM (active) in assay [10]; 3.35 µM (active) in [11]; 2.19 µM (active) in [12]. Further, in [13], the Potency is 23.7 µM (active).

With `Nc1ccc(O)c(C(=O)O)c1`, the Potency entry in [1], in assay [2], in assay [3], in [4], in assay [5] and in assay [6] was “inactive” each time. In addition, the Potency entry in assay [7], in assay [8], in assay [9], in assay [10], in [11] and in assay [12] was “inactive” throughout. Further, the Potency entry in assay [13] was “inactive”.

For the compound `C[N+](C)(C)CC(=O)[O-]`, the Potency entry in assay [14] is “inactive”.

Turning to `Cc1cc(O)c2ccccc2c1O`, in assay [1], the Potency entry was “inactive”. Further, the figures for the Potency in assay [4], in [5] and in [10] were 10.6 µM (active), 21.1 µM (active) and 34.4 µM (active), respectively.

Consider `COc1ccccc1N1CCN(CCN(C(=O)c2ccc(I)cc2)c2ccccn2)CC1`, for which the Potency entry in [14] was “inactive”.

Regarding `CC(C)ON([C@@H](C(=O)NO)C(C)C)S(=O)(=O)c1ccc(-c2ccccc2)cc1`, the Potency result in assay [14] was “inactive”.

Consider `C=CC(=O)c1ccc(CCCCCC)cc1`, for which the Potency entry in assay [14] was “inactive”.

Turning to `N#C/C(=C\c1ccc(O)c(O)c1)C(=O)c1ccc(O)c(O)c1`, the Potency entry in assay [15] and in [14] was “inactive” each time.

Consider `O=C(O)[C@@H]1C[C@H](C(=O)O)N1`, for which, in assay [14], the Potency entry is “inactive”.

`c1ccc(CCNc2nc(-c3ccccc3)cs2)cc1`: the Potency entry in assay [1], in [5], in assay [6], in assay [8], in assay [11] and in [13] was “inactive” throughout.

In the case of `C#CCN1C(C)=C(C(=O)OC)C(c2cccc([N+](=O)[O-])c2)C(C(=O)OCC)=C1C` (centres undefined), the Potency entry in assay [14] is “inactive”.

For `c1ccc2sc(SSc3nc4ccccc4s3)nc2c1`, the Potency entry in assay [1], in assay [2], in [3], in [5], in [6] and in assay [7] was “inactive” throughout. The Potency result in assay [8], in assay [9], in [10], in assay [11], in assay [12] and in assay [13] was “inactive” throughout.

Turning to `Nc1ncnc2c1c(I)cn2[C@@H]1C[C@H](N)[C@@H](O)[C@H]1O`, in assay [14], the Potency result is “inactive”.

In the case of `CN1CCc2cc(O)c(O)cc2C(c2ccccc2)C1` (centres undefined), in assay [14], the Potency result was “inactive”.

As for `COC(=O)Nc1nc2ccc(C(=O)C3CC3)cc2[nH]1`, the Potency is 1.33 µM (active) in [1]; 1.06 µM (active) in assay [2]; 0.841 µM (active) in assay [3]; 1.06 µM (active) in assay [4]; 1.06 µM (active) in assay [5]; 2.19 µM (active) in assay [6]. The Potency in assay [7] was 0.596 µM (active); in assay [9], 0.841 µM (active); in [11], 0.841 µM (active); in [12], 2.19 µM (active). Besides, the Potency entry in assay [13] is “inactive”.

Regarding `Cc1ccc2c(n1)Oc1ccc(C(C)C(=O)OCC(=O)N(C)C)cc1C2` (centres undefined), the Potency result in assay [1], in [2], in assay [3], in assay [4], in assay [5] and in assay [6] was “inactive” each time. Also, the Potency entry in [7], in assay [8], in assay [10], in assay [11], in [12] and in assay [13] was “inactive” in each case.

The record behind these values is PubChem BioAssay (NCATS).
